Compounds with a hit are over-represented: about 6.2% of the library has one in this group of screens.
FMDV antiviral = antivirals against foot and mouth disease virus | FMDV antiviral cell-based qHTS | Potency, µM (highest dose often 57.9 µM), for the others: at the top dose activity change, negative = inhibition, hits mostly inhibitors | AID 1159524 | hit rate 1.2% among 410,000; calls by dose curve; tested in HEK293T cells; note: read-out not given here; potency is the fitted concentration of half-maximal effect; nearly all actives have a fitted effect of over 45% in size
HCMV antiviral = inhibitors of human cytomegalovirus. HFF cells, HCMV-luciferase reporter, 72 h; hits give low values. activity change, negative = inhibition, % at 57.5 µM. hit rate 4.5% among 410,000; in the data active = activity change below about -60%; inconclusive = no clear call, values can overlap the other calls; inactive = above about -39%
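Human foreskin fibroblasts infected with luciferase-reporter HCMV at MOI 1 PFU/cell, compounds at two doses. Luciferase measured 72 h post infection; normalized to buffer-only basal and Salinomycin (10uM) controls.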
Marburg entry inh = blocks Marburg virus binding to or entry into cells. Potency, µM (top dose mostly 37.8 µM), for the others: top-dose activity change, negative = inhibition, hits mostly inhibitors. Marburg virus pseudotyped entry inhibition, cell reporter. hit rate 1.8% among 300,000; calls by dose curve; tested in HEK293 cells; note: potency is the fitted concentration of half-maximal effect
LASV entry inh = blocks Lassa virus binding to or entry into cells; Lassa virus pseudotype entry inhibition, cell reporter; Potency, µM (top dose mostly 37.9 µM), for inactives: top-dose activity change, negative = inhibition, actives largely listed as inhibitors; hit rate 1.2% among 300,000; calls by dose curve; tested in HEK293 cells; note: potency is the fitted concentration of half-maximal effect; nearly all actives have a fitted effect of over 50% in size
Active calls of the source: *; ? = inconclusive; nt = no result given; [ ] = another dose, or the depositor's remark. % is set by controls: 0 for no effect and ±100 for the full control effect.

SMILES	FMDV antiviral	HCMV antiviral	Marburg entry inh	LASV entry inh
CCCCn1cnc2c(c(-c3ccccc3)c(-c3ccccc3)n2Cc2ccco2)c1=N	-23.0%	-15.1	-34.7%	-19.6%
COc1ccc(C=C(C#N)c2ccc(OC)cc2)cc1	14.4%	-16.0	7.94µM*	?
Cc1nc(N/N=C/c2ccccn2)sc1C	-29.9%	-98.0*	1.3µM*	1.78µM*
N#Cc1c(NC(=O)CSc2nnc(-c3ccncc3)n2CC2CCCO2)sc2c1CCCC2 (stereo not given)	-22.1%	-80.3*	-9.4%	-14.3%
O=c1[nH]c(SCc2ccccc2[N+](=O)[O-])nc2nc[nH]c12	-13.7%	?	nt	nt
O=C(Nc1ccncc1)Nc1cccc(Cl)c1Cl	?	-60.7*	nt	nt
CCOc1ccc(C(=O)Nc2ccccc2-c2ccccc2)cc1Cl	-27.7%	-25.0	-29.9%	-17.5%
CC(C)N(Cc1ccccc1)C(=S)NCCN1CCOCC1	-12.1%	-27.0	12.4%[46.1 µM]	-3.7%
CC(=O)/C(=C/c1ccccc1)C(=O)Nc1ccccc1C	14.1µM*	-96.3*	nt	nt
COc1ccc(N/C(C)=C2/C(=O)C(=O)N(CCO)C2c2ccc(Br)cc2)cc1 (stereo not given)	-18.1%	-95.5*	-0.2%	-7.3%
CC1CCC(NC(=O)C2(C)CCC(=O)N2Cc2cccnc2)CC1 (stereo not given)	-22.8%	28.2	nt	nt
CC(NC(=O)Cc1ccc(F)cc1)c1ccccc1 (stereo not given)	9.3%	-33.6	29.7%[46.1 µM]	6.7%
CCC(=O)Nc1ccccc1C(=O)NC1CCCCC1	-7.1%	-109.7*	3.2%	-1.9%
c1ccc(CNCCCNCCCCNCCCNCc2ccccc2)cc1	-9.3%	-97.3*	?	?
O=C(CCN1C(=O)c2ccccc2C1=O)Oc1ccc2ccccc2c1	14.8%	46.3	3.0%	-16.9%
N#Cc1c(NC(=O)CSc2nnc(-c3ccccc3)o2)sc2c1CCCC2	21.3%	24.3	?	-19.2%
O=C1CN(C(=O)CSc2nc(-c3ccccc3)cs2)c2ccccc2N1	?	-61.4*	?	?
COc1ccc(S(=O)(=O)N2CCN(c3ncccn3)CC2)cc1[N+](=O)[O-]	-13.7%	22.8	nt	nt
O=C1NC2(CCCC2)N=C1c1ccc(F)cc1	14.8%	-12.1	-4.2%	0.0%
CC(=O)N(C)c1ccc(NC(=O)C(c2ccccc2)c2ccccc2)cc1	-12.1%	266.4	?	-3.4%
O=C(Nc1ccccc1)/C(=C/c1cccnc1)NC(=O)c1ccco1	-13.8%	-39.7	3.2%	8.7%
CCOc1ccc(Br)cc1S(=O)(=O)NC1=NCCCCC1	21.3%	-63.8*	?	13.9%
CCN(CC)S(=O)(=O)c1cccc(-n2c(O)c(C=Nc3ccccc3C(=O)O)c3ccccc3c2=O)c1	-10.8%	-79.5*	nt	nt
O=C(Nc1c2c(nn1-c1ccccc1)CS(=O)(=O)C2)c1ccco1	-6.0%	-7.7	16.2%	11.3%
CCOc1ccc(C(=O)N/N=C/c2ccc(SC)cc2)cc1	-15.8%	-33.0	7.5%	2.82µM*
SMILES	FMDV antiviral	HCMV antiviral	Marburg entry inh	LASV entry inh
CCC(=O)N1CCN(c2ccc(NC(=O)c3cc4ccccc4o3)cc2Cl)CC1	8.91µM*	-103.6*	11.2µM*	?
Cc1ccccc1N(C(=O)c1snc(C(N)=O)c1N)C(C(=O)NC1CCCCC1)c1ccc(O)cc1 (stereo not given)	2.2%	-33.4	?	11.2µM*
CCOC(=O)[C@H]1[C@H]2COc3ccc(Cl)cc3[C@@H]2N2C(=O)c3cc(Cl)ccc3NC(=O)[C@@]12C	?	-26.1	nt	nt
CCOC(=O)C(NC(=O)c1ccccc1)(OCc1ccccc1)C(F)(F)F (stereo not given)	-5.6%	-32.7	?	3.4%
CCC(=O)N(CC)c1nc(-c2cc(OC)ccc2OC)cs1	nt	?	-37.0%	-9.9%
O=C(Nc1ccc(-c2nc3ccccc3o2)c(O)c1)c1cc(-n2cnnc2)ccc1Cl	12.6µM*	-94.5*	?	2.9%
COc1ccccc1C(=O)NNC(=O)c1cccc(Br)c1	46.3%	81.2	nt	nt
COc1cc2c(cc1OC)C(c1ccc(Cl)cc1)=NCC2	-12.8%	17.5	nt	nt
O=C1c2ccccc2C(=O)c2cc(S(=O)(=O)Nc3ccccc3)ccc21	-18.7%	-37.9	4.2%	-1.9%
CCc1c(-c2ccccc2)nc2ccccc2c1C(=O)NC(C)c1ccccc1 (stereo not given)	-14.7%	?	nt	-25.8%[46.1 µM]
CCOc1ccc(/C=N/NC(=O)c2cc(-c3cccn3C)n[nH]2)cc1	-12.0%	-6.4	-27.1%[46.1 µM]	?
COc1cccc(C2CC(c3ccc(Br)cc3)=NN2C(=O)c2ccncc2)c1OC (stereo not given)	?	-11.3	?	?
COc1cc2c(cc1OC)C(c1ccc(-c3ccc(Cl)cc3Cl)o1)=NCC2	14.1µM*	?	6.31µM*	14.1µM*

Screening results as filed in PubChem.
